The supplement of paper PMC11732987, “Enantioselective OTUD7B fragment discovery through chemoproteomics screening and high-throughput optimisation” (Communications Chemistry, 2025)

How the values were obtained:
Test in all cases: log2 ratio of Biotin-Ahx-Ub-VS probe labelling (fragment/DMSO); higher = less target engagement (more negative = stronger competition), active = hit call of the paper (q ≤ 0.05, log2 ratio ≤ -1)
Conditions in all cases: compound concentration: 200 uM; treatment time: 3 h
[1] = molecular target: T1, USP42 (UniProt Q9H9J4)
T1 sequence (whole entry): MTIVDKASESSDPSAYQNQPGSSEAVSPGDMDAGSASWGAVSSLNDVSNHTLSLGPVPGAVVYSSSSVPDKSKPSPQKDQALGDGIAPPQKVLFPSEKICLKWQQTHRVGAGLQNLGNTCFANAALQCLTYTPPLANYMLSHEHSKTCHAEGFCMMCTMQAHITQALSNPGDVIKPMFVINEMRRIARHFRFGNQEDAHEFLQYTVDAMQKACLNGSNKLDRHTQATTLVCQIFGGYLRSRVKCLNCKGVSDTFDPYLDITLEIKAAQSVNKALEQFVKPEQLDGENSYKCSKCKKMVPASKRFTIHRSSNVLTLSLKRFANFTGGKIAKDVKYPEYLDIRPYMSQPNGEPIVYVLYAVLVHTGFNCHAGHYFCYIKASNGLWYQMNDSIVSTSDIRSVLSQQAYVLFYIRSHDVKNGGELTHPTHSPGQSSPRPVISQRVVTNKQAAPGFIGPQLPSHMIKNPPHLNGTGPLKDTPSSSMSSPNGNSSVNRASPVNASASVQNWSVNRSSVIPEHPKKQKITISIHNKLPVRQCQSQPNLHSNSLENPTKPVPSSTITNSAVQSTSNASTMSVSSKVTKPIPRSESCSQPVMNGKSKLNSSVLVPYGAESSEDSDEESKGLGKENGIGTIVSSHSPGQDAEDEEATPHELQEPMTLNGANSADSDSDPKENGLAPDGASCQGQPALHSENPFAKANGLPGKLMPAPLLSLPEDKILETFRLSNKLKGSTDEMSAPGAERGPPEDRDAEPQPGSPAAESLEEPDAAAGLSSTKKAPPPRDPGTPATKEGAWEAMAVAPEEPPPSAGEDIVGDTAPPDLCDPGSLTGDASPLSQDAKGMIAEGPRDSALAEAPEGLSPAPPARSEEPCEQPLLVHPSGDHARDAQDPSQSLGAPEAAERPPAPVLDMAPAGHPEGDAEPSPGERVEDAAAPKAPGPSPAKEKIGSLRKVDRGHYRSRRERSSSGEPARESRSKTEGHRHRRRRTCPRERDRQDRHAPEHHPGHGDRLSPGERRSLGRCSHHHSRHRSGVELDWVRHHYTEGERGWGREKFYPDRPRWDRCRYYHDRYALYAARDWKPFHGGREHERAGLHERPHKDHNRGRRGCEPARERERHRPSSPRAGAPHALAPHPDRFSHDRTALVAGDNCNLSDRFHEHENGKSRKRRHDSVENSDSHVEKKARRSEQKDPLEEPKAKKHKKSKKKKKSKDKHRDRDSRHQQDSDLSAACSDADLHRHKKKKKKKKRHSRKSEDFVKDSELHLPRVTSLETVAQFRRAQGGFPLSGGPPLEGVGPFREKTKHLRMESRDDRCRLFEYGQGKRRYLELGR
Method in brief: (§1)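 Using Biotin-Ahx-Ub-VS at 0.5 µM final for 1 h, DUBs were labelled in HEK293T lysate (495 µg per sample) that had first been treated in triplicate with fragment at 200 µM or vehicle for 3 h. NeutrAvidin enrichment, LysC and trypsin digestion and diaPASEF LC-MS/MS followed. Spectronaut label-free quantities were global-median-normalised. Values are average log2 fragment/vehicle ratios by unpaired t-test, using proteins with ≥2 unique peptides.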

[2] = molecular target: USP46 (UniProt P62068)
Method in brief: as §1

[3] = molecular target: T2, USP47 (UniProt Q96K76)
T2 sequence (whole entry): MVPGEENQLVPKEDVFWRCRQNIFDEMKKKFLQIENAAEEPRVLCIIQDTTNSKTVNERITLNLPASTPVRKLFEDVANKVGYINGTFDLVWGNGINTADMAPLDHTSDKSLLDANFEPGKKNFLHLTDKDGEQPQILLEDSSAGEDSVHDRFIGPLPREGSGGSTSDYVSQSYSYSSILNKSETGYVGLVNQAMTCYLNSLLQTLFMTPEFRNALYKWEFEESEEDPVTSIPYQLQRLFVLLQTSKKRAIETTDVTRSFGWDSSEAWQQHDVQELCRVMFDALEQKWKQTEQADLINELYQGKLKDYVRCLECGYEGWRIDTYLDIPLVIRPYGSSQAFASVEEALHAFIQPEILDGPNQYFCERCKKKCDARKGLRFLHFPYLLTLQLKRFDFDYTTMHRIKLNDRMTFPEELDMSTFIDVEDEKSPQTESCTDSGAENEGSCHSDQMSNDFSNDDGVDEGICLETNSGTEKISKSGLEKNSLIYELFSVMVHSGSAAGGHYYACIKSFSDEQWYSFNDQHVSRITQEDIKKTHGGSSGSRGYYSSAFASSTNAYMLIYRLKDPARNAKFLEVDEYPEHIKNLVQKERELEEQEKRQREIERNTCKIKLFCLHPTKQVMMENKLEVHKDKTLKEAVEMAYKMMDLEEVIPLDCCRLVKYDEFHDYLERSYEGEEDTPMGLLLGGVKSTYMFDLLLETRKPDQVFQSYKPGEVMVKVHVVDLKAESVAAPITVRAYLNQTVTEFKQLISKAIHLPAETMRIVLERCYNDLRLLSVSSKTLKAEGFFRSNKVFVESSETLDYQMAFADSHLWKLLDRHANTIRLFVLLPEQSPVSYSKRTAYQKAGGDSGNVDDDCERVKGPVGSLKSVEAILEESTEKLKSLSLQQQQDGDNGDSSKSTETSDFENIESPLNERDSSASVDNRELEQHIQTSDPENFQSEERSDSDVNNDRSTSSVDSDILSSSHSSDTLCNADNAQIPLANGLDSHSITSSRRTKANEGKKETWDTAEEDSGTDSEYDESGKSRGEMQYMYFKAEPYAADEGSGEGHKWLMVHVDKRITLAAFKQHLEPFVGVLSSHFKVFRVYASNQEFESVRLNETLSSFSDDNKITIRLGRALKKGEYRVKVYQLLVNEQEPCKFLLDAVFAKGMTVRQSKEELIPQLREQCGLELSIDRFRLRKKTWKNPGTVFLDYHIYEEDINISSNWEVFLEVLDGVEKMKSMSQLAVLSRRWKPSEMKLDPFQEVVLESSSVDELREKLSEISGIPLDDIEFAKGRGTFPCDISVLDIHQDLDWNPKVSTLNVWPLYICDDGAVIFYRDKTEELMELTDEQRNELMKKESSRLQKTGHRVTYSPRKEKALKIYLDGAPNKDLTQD
Method in brief: as §1

[4] = molecular target: T3, USP48 (UniProt Q86UV5)
T3 sequence (whole entry): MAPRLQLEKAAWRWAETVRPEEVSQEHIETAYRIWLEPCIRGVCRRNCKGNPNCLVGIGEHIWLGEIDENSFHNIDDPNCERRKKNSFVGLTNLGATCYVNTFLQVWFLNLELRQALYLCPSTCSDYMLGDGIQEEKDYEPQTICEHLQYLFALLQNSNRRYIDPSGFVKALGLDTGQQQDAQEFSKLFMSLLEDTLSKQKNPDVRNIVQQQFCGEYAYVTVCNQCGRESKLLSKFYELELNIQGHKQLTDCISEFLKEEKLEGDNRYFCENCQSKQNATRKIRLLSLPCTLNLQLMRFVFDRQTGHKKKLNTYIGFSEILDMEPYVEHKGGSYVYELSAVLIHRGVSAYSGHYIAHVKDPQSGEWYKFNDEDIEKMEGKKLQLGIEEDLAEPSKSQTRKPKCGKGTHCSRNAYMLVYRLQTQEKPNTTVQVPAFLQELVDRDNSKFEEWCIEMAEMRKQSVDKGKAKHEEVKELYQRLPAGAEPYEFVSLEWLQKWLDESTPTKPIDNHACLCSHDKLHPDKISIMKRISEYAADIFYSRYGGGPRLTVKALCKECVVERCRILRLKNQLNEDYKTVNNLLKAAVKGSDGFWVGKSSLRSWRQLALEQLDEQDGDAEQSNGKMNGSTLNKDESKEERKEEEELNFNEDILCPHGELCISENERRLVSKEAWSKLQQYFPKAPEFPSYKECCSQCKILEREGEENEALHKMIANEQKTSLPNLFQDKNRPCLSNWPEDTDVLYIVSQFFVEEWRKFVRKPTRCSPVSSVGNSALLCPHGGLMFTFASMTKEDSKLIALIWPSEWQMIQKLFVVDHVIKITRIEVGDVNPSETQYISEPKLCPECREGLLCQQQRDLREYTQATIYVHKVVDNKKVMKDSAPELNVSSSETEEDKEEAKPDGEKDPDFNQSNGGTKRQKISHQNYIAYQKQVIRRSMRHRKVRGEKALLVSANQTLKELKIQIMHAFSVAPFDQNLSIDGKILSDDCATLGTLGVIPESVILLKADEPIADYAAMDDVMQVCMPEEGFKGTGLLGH
Method in brief: as §1

[5] = molecular target: T4, USP5 (UniProt P45974)
T4 sequence (whole entry): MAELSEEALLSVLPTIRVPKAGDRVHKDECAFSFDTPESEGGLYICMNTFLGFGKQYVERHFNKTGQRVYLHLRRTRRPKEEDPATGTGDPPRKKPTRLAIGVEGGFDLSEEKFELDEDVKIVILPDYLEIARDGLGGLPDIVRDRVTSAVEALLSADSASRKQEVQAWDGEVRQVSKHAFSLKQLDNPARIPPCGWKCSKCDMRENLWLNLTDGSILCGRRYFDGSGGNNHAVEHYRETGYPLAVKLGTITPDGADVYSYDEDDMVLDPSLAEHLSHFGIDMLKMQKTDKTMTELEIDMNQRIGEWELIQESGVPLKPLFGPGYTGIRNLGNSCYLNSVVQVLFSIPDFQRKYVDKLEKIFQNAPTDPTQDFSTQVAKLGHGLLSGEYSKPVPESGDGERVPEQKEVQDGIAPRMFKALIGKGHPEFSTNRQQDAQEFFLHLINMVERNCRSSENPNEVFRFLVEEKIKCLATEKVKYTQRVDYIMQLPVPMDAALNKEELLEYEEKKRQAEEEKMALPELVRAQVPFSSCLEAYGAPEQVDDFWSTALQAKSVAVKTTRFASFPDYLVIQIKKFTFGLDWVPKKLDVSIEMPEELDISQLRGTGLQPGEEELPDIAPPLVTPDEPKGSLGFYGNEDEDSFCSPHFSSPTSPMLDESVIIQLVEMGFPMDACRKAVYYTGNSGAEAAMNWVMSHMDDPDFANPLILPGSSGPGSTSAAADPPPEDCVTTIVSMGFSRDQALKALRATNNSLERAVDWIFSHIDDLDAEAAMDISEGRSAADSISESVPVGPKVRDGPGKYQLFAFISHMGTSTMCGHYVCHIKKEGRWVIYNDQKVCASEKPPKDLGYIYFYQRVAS
Method in brief: as §1

[6] = molecular target: USP54 (UniProt Q70EL1)
Method in brief: as §1

[7] = molecular target: USP7 (UniProt Q93009)
Method in brief: as §1

[8] = molecular target: T5, USP8 (UniProt P40818)
T5 sequence (whole entry): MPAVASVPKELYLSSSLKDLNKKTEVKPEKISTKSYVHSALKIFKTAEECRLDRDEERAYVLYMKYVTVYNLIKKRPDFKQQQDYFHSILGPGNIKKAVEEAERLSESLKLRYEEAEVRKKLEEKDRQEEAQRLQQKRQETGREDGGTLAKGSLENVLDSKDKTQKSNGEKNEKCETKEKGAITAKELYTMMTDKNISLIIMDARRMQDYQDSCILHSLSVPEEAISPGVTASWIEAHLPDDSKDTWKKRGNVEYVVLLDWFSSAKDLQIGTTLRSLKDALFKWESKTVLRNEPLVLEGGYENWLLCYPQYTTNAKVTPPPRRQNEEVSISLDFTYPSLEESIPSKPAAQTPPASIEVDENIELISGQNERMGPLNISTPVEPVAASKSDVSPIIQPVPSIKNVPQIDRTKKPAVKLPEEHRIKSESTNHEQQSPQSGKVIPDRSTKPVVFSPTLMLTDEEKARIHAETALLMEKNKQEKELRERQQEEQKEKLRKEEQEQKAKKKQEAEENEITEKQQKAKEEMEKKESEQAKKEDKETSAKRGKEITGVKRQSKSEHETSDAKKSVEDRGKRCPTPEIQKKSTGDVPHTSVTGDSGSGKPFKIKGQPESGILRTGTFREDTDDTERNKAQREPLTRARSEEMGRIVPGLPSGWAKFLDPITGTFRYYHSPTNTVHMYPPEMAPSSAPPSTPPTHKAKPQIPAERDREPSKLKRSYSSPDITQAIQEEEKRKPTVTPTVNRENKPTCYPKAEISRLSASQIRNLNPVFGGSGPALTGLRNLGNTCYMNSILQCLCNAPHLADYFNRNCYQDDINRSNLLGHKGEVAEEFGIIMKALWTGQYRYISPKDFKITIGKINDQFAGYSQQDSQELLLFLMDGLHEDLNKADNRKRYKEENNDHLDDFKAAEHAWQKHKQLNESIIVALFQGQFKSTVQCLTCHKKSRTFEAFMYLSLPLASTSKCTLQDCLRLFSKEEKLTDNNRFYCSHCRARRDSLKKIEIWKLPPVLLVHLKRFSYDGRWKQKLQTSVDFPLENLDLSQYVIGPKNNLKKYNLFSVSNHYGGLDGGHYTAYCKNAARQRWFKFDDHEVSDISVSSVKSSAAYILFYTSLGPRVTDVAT
Method in brief: as §1

Measured: log2 ratio of Biotin-Ahx-Ub-VS probe labelling

Chain of USP7 (Q93009 whole entry, looked up): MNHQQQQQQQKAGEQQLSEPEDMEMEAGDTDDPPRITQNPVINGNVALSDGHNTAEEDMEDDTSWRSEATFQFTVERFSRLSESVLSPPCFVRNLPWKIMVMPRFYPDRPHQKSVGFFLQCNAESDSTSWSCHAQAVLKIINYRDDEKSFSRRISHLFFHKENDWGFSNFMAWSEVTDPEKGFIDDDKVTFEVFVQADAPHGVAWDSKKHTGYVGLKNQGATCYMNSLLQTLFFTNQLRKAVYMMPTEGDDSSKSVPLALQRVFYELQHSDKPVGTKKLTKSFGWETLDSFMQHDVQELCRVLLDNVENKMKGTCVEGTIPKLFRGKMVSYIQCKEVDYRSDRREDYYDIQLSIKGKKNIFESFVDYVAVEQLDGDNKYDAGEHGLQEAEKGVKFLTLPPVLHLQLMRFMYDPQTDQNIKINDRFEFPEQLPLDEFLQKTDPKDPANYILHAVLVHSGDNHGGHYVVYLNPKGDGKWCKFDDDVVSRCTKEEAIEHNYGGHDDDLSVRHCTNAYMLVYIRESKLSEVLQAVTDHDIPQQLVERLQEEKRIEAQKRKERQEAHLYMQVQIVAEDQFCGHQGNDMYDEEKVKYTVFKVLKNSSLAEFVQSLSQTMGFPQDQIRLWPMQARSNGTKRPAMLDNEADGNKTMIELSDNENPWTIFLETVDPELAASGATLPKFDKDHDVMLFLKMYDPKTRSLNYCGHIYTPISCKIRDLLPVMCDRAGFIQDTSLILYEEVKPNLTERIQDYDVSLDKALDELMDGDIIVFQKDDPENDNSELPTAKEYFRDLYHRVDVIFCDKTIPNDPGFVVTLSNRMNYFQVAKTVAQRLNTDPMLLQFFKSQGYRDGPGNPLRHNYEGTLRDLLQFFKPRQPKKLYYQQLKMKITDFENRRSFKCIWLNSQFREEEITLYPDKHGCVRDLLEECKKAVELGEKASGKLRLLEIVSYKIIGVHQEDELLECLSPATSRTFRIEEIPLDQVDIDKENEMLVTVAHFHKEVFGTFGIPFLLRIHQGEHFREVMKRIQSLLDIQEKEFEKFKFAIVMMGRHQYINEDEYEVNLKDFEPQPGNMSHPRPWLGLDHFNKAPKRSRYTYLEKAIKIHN
Chain of USP54 (Q70EL1 whole entry): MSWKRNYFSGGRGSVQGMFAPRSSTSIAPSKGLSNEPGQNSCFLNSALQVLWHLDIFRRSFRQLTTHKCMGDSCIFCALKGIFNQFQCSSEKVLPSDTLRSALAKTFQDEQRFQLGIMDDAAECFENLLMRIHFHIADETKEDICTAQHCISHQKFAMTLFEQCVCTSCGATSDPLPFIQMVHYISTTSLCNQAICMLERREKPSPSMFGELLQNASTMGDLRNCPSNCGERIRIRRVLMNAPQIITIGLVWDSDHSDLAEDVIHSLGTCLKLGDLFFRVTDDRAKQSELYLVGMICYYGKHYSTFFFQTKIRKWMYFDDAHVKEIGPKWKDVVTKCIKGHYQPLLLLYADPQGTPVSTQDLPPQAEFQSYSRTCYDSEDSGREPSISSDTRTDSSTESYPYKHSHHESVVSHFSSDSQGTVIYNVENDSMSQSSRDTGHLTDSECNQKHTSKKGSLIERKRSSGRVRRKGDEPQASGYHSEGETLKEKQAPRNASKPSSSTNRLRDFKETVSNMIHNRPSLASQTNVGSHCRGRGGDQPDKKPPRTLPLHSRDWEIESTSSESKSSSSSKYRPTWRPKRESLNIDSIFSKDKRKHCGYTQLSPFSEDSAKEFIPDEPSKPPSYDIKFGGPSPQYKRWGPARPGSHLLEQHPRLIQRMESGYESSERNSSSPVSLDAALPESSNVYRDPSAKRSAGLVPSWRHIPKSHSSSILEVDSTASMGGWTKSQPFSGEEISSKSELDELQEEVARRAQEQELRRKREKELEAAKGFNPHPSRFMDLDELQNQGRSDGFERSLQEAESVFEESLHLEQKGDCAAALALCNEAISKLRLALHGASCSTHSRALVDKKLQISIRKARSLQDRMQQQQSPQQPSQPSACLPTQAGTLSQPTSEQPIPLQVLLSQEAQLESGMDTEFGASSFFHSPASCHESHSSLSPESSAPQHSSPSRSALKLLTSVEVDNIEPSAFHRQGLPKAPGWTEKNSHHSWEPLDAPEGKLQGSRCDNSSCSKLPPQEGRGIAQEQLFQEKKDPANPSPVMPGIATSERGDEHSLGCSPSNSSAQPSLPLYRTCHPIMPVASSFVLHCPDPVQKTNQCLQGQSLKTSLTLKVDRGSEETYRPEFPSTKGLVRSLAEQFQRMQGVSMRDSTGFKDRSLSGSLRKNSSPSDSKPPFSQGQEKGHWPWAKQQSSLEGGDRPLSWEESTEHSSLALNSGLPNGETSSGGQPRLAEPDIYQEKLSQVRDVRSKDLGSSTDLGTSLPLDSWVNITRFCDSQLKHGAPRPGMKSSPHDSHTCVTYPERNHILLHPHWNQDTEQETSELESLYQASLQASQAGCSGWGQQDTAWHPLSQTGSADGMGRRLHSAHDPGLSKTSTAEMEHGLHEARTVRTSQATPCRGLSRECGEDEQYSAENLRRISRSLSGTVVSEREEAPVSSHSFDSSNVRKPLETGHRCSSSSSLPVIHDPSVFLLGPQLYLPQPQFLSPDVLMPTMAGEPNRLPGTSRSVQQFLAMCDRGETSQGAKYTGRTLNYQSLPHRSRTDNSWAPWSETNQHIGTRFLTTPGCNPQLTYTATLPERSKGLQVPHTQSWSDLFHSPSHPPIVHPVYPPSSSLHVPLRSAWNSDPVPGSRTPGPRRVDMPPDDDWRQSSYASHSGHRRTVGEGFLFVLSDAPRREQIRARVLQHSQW
Chain of USP46 (P62068 whole entry): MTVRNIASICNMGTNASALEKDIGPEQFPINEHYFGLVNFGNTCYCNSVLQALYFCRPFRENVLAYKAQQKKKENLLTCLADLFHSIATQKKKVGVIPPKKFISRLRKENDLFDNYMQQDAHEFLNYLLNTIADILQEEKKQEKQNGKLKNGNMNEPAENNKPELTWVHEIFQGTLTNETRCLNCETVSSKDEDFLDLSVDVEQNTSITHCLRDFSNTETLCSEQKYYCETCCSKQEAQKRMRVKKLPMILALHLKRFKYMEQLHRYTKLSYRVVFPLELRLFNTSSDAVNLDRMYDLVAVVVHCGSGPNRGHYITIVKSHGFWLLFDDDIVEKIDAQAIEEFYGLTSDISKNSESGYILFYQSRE

O=C(CCl)Nc1cccc2ncccc12
inactive: [1] 0.41 | [2] 0.096 | [3] 0.325 | [4] -0.121 | [5] 0.466 | [6] -0.107 | [7] -0.116 | [8] -0.176
